Inconclusive results are not listed. Where a call stands in place of a potency, no number is given. Active and inactive are the calls of the source. The call rests on the fitted dose curve; in most records, active means well fitted inhibition curve with a large enough effect; inconclusive means small, poorly fitted or top-dose-only effect; inactive means flat fitted curve, though single readings scatter.
Each molecule was assayed on CP201 (assay: qHTS profiling for inhibitors of Plasmodium falciparum proliferation (AID 504749; further: nearly all actives have a fitted effect of over 60% in size)). Details: P. falciparum in erythrocytes, SYBR Green DNA, 72 h; series mostly up to 28.7 µM.
Summary of the method: (§1)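 P. falciparum-infected erythrocytes (0.3% parasitemia, 2.5% hematocrit) incubated with compound 72 h at 37 C, 5% CO2. Parasite DNA detected by SYBR Green after lysis, overnight at room temperature; normalised to 0.29 uM artemisinin and DMSO.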
Potency means the concentration at half of the fitted maximal effect.

| Compound | Potency |
| --- | --- |
| Cc1cc(C)cc(C(=O)OC2CC3CCC(C2)N3C)c1 (configuration not stated) | inactive |
| CCCN1CCCC2Cc3nc(N)ncc3CC21 (configuration not stated) | inactive |
| COc1ccc2c3c1O[C@H]1[C@@H](O)C=C[C@H]4C(C2)NCCC341 (some centres not stated) | inactive |
| CCCCCC(O)C1C(=O)OC(C)C(O)\C=C/C=C\C=C/C=C\C=C(\C)C(O)C(O)C(O)CC(O)CC(O)CC(O)CC(O)CC1O (configuration not stated) | inactive |
| CCCCCc1cc(O)c2c(c1)OC(C)(C)C1CC=C(C)CC21 (configuration not stated) | 15100 nM (active) |

What follows are molecules tested on CP203 in the same assay as above. Details: P. falciparum in erythrocytes, SYBR Green DNA, 72 h; series mostly up to 28.7 µM.
Summary of the method: as §1

| Compound | Potency |
| --- | --- |
| C[C@H](N)Cc1ccccc1 | inactive |
| C[C@]12C=CC(=O)C=C1CC[C@@H]1C2CC[C@]2(C)OC(=O)CCC12 (some centres not stated) | inactive |
| OCC(O)[C@H]1O[C@@H]2O[C@H](C(Cl)(Cl)Cl)O[C@@H]2[C@H]1O (some centres not stated) | inactive |
| CC1(C)[C@@H](C=C(Cl)Cl)[C@@H]1C(=O)OCc1c(F)c(F)cc(F)c1F | inactive |
| CC1(C)S[C@@H]2[C@H](N)C(=O)N2C1C(=O)O (some centres not stated) | inactive |
| C=C1Nc2ccccc2C(=O)N1c1ccccc1C | inactive |
| CC1OC(O[C@H]2C[C@@H](O)[C@]3(CO)[C@@H]4C(CC[C@]3(O)C2)[C@@]2(O)CC[C@H](C3=CC(=O)OC3)[C@@]2(C)C[C@H]4O)C(O)C(O)C1O (some centres not stated) | inactive |
| O=[N+]([O-])OC1CO[C@H]2C(O[N+](=O)[O-])COC12 (some centres not stated) | inactive |
| CCOC(=O)/C=C(C)/C=C/CC(C)CCCC(C)C (configuration not stated) | inactive |
| [S]=[Sb][S][Sb]=[S] | inactive |
| CN1C2CCC1C(C(=O)O)C(OC(=O)c1ccccc1)C2 (configuration not stated) | inactive |
| C[C@@H]1CC[C@H]2[C@@H](C)C(=O)O[C@@H]3OC4(C)CC[C@@H]1C32OO4 (some centres not stated) | 13.5 nM (active) |
| Cc1ccc2c(c1)[C@@H]1CN(C)CC[C@H]1N2 | inactive |
| Nc1nc(O)c(-c2ccccc2)o1 | inactive |
| C=CC[N+]1(C)CCC23c4c5ccc(O)c4O[C@H]2C(=O)CC[C@@]3(O)C1C5 (some centres not stated) | inactive |
| OC[C@@H](O)[C@H]1O[C@@H]2OC(C(Cl)(Cl)Cl)O[C@H]2[C@H]1O (some centres not stated) | inactive |
| CCCCCCC(=O)O[C@H]1CC[C@H]2[C@@H]3CCC4CC(=O)C=C(C)[C@]4(C)[C@H]3CC[C@]12C (some centres not stated) | inactive |
| Cc1cc(C)cc(C(=O)OC2CC3CCC(C2)N3C)c1 (configuration not stated) | inactive |
| CCCN1CCCC2Cc3nc(N)ncc3CC21 (configuration not stated) | inactive |
| COc1ccc2c3c1O[C@H]1[C@@H](O)C=C[C@H]4C(C2)NCCC341 (some centres not stated) | inactive |
| CCCCCC(O)C1C(=O)OC(C)C(O)\C=C/C=C\C=C/C=C\C=C(\C)C(O)C(O)C(O)CC(O)CC(O)CC(O)CC(O)CC1O (configuration not stated) | inactive |
| CCCCCc1cc(O)c2c(c1)OC(C)(C)C1CC=C(C)CC21 (configuration not stated) | 2130 nM (active) |

— PubChem BioAssay (NCATS)
